Measurements taken from the supplement of paper PMC12808144.
A number with no mark means an inactive call.

Key:
NHEM-hTERT = assay: cell viability relative to DMSO control (fraction of DMSO control); higher = less cytotoxic, active = 0.5 or less; conditions: 1 µM; 120 h
In short: (§1)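 For 120 h, duplicate wells of 384-well plates held 1 µM of each of 315 approved anti-cancer drugs (TargetMol), spotted acoustically before cells were added in 40 µl per well. Immortalized NHEM-hTERT melanocytes were seeded at 2500/well, and patient-derived Mel-DCC-11 plus its resistant subline Mel-DCC-11-R at 1500/well. The subline was run both without and with 8 µM of its selecting drug, and ATPlite 1step luminescence was read. Viability was normalised to vehicle-treated wells and averaged over the two replicates.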

Mel-DCC-11-R = assay: cell viability relative to DMSO control (fraction of DMSO control); higher = less cytotoxic, active = 0.8 or less; conditions: 1 µM, 120 h
In short: as §1

Row | SMILES | cell viability (NHEM-hTERT) | cell viability (Mel-DCC-11-R; vemurafenib co-treatment 0 µM) | cell viability (Mel-DCC-11-R; vemurafenib co-treatment 8 µM)
1 | c1cn2cc(-c3ccc4cn[nH]c4c3)nc(Nc3ccc(N4CCOCC4)cc3)c2n1 [Entospletinib] | 0.558 | 0.904 | 0.877
2 | CC[C@@H]1C(=O)N(C)c2cnc(Nc3ccc(C(=O)N[C@H]4CC[C@H](N5CCN(CC6CC6)CC5)CC4)cc3OC)nc2N1C(C)C [Volasertib] | 0.872 | 1 | 0.664 (active)
3 | Cl.Cl.O=C1c2c(O)ccc(O)c2C(=O)c2c(NCCNCCO)ccc(NCCNCCO)c21 [Mitoxantrone hydrochloride] | 0.797 | 1.14 | 0.477 (active)
4 | Nc1ncn([C@H]2C[C@H](O)[C@@H](CO)O2)c(=O)n1 [Decitabine] | 0.907 | 1.31 | 0.968
5 | N#Cc1ccc(C(c2ccc(C#N)cc2)n2cncn2)cc1 [Letrozole] | 1.03 | 1.08 | 1.06
6 | CS(=O)(=O)c1ccc(C2=C(c3ccccc3)C(=O)OC2)cc1 [Rofecoxib] | 0.925 | 0.862 | 0.825
7 | CC(=O)O[C@H]1C(=O)[C@]2(C)[C@@H](O)C[C@H]3OC[C@@]3(OC(C)=O)[C@@H]2[C@@H](OC(=O)c2ccccc2)[C@]2(O)C[C@H](OC(=O)[C@H](O)[C@@H](NC(=O)c3ccccc3)c3ccccc3)C(C)=C1C2(C)C [Paclitaxel] | 0.569 | 1.06 | 0.526 (active)
8 | CN(CCOc1ccc(CC2SC(=O)NC2=O)cc1)c1ccccn1.O=C(O)/C=C\C(=O)O (stereo not drawn) [Rosiglitazone maleate] | 1.06 | 0.97 | 1.12
9 | CO[C@H]1C[C@@H]2CC[C@@H](C)[C@@](O)(O2)C(=O)C(=O)N2CCCC[C@H]2C(=O)O[C@H]([C@H](C)C[C@@H]2CC[C@@H](O)[C@H](OC)C2)CC(=O)[C@H](C)/C=C(\C)[C@@H](O)[C@@H](OC)C(=O)[C@H](C)C[C@H](C)/C=C/C=C/C=C/1C [Rapamycin] | 0.819 | 1.54 | 0.783 (active)
10 | COc1ccc2cc1Oc1ccc(cc1)C[C@H]1c3c(cc4c(c3Oc3cc5c(cc3OC)CCN(C)[C@@H]5C2)OCO4)CCN1C [Cepharanthine] | 1.13 | 0.934 | 0.912
11 | CN1CCN(c2ccc3nc(-c4c(N)c5c(F)cccc5[nH]c4=O)[nH]c3c2)CC1 [Dovitinib] | 0.972 | 1.05 | 1.08
12 | CC(=O)O[C@]1(C(C)=O)CC[C@H]2[C@@H]3CCC4=CC(=O)CCC4=C3[C@@H](c3ccc(N(C)C)cc3)C[C@@]21C [Ulipristal acetate] | 0.967 | 1.13 | 1.04
13 | Nc1ncn([C@@H]2O[C@H](CO)[C@@H](O)[C@H]2O)c(=O)n1 [Mylosar] | 0.874 | 0.927 | 0.745 (active)
14 | CC(C)=CCC/C(C)=C/CC/C(C)=C/CC/C(C)=C/CC1=C(C)C(=O)c2ccccc2C1=O [Menatetrenone] | 1.02 | 1.11 | 1.18
15 | O=C(O)CCc1nc2ccccc2[nH]1 [Procodazole] | 1.02 | 1.09 | 1
16 | CN(C)CCOc1ccc(/C(=C(/CCCl)c2ccccc2)c2ccccc2)cc1 [Toremifene] | 0.904 | 0.887 | 1.26
17 | Clc1ccc(C(c2ccccc2Cl)C(Cl)Cl)cc1 (stereo not drawn) [Mitotan] | 0.958 | 1 | 0.82
18 | CC(C)C(=O)Nc1ccc([N+](=O)[O-])c(C(F)(F)F)c1 [Flutamide] | 1.25 | 1.1 | 1.21
19 | CCN(CC)CCNC(=O)c1c(C)[nH]c(/C=C2\C(=O)Nc3ccc(F)cc32)c1C [Sunitinib] | 0.591 | 1.16 | 0.564 (active)
20 | CC[C@@]1(O)C(=O)OCc2c1cc1n(c2=O)Cc2cc3cc(O)ccc3nc2-1 [10-Hydroxycamptothecin] | 0.731 | 0.478 (active) | 0.249 (active)
21 | CC(C)C[C@H](NC(=O)CNC(=O)c1cc(Cl)ccc1Cl)B(O)O [Ixazomib] | 0.0856 (active) | 0.13 (active) | 0.0834 (active)

Row | SMILES | cell viability (NHEM-hTERT) | cell viability (Mel-DCC-11-R; vemurafenib co-treatment 0 µM) | cell viability (Mel-DCC-11-R; vemurafenib co-treatment 8 µM)
22 | Cc1nc2ccc(CN(C)c3ccc(C(=O)N[C@@H](CCC(=O)O)C(=O)O)s3)cc2c(=O)[nH]1 [Raltitrexed] | 1.03 | 1.16 | 1.09
23 | O=C(/C=C/c1cccc(S(=O)(=O)Nc2ccccc2)c1)NO [Belinostat] | 0.737 | 0.839 | 0.659 (active)
24 | C=C1CC[C@@H]2[C@](C)(CO)[C@H](O)CC[C@@]2(C)[C@@H]1C/C=C1/C(=O)OC[C@H]1O [Andrographolide] | 1.17 | 0.887 | 1.02
25 | Nc1nc(=O)c2c([nH]1)NC[C@H](CNc1ccc(C(=O)N[C@@H](CCC(=O)[O-])C(=O)[O-])cc1)N2C=O.[Ca+2] [Calcium Levofolinate] | 1.02 | 1.8 | 1.27
26 | O=c1cc(O)c(Cl)c[nH]1 [Gimeracil] | 0.996 | 0.944 | 1.13
27 | COc1cc2nccc(Oc3ccc(NC(=O)Nc4cc(C)on4)c(Cl)c3)c2cc1OC [Tivozanib] | 1.09 | 1.08 | 1.08
28 | Nc1ccccc1NC(=O)c1ccc(CNc2nccc(-c3cccnc3)n2)cc1 [Mocetinostat] | 0.55 | 0.558 (active) | 0.545 (active)
29 | C.CCN(CC)CCCC(C)Nc1ccnc2cc(Cl)ccc12.O=P(O)(O)O.O=P(O)(O)O (stereo not drawn) [Chloroquine diphosphate] | 1.27 | 0.913 | 1.1
30 | O=c1cc[nH]c(=O)[nH]1 [Uracil] | 1.1 | 0.875 | 1.01
31 | CN(N=O)C(=O)N[C@@H]1[C@@H](O)[C@H](O)[C@@H](CO)O[C@@H]1O [Streptozocin] | 1.11 | 0.976 | 1.1
32 | CC(C)C[C@@H](NC(=O)[C@H](O)[C@@H](N)Cc1ccccc1)C(=O)O.Cl [Bestatin hydrochloride] | 1.08 | 0.993 | 1.14
33 | CNC(=O)c1ccccc1Sc1ccc2c(/C=C/c3ccccn3)n[nH]c2c1 [Axitinib] | 0.879 | 0.981 | 1.03
34 | CCCCCCCCCCCC1=C(O)C(=O)C=C(O)C1=O [Embelin] | 1.01 | 1.07 | 1.15
35 | COC(=O)c1cc(OC)c2c(c1-c1c(CO)cc(OC)c3c1OCO3)OCO2 [Bicyclol] | 1.12 | 0.998 | 1.1
36 | NC1CCCCC1N.O=C([O-])C(=O)[O-].[Pt+2] (stereo not drawn) [Oxaliplatin] | 1.05 | 1.01 | 1.12
37 | CC(=O)OCC(=O)[C@@]1(O)CC[C@H]2[C@@H]3CCC4=CC(=O)C=C[C@]4(C)[C@H]3[C@@H](O)C[C@@]21C [Prednisolone-21-acetate] | 0.931 | 1.14 | 1.04
38 | Nc1nc([O-])c2c(CCc3ccc(C(=O)N[C@@H](CCC(=O)[O-])C(=O)[O-])cc3)c[nH]c2n1.[Na+].[Na+] [Pemetrexed disodium] | 1.05 | 0.818 | 0.881
39 | Cc1cc(Nc2ncc(Cl)c(Nc3ccccc3S(=O)(=O)C(C)C)n2)c(OC(C)C)cc1C1CCNCC1 | 0.88 | 1.17 | 0.873
40 | Cl.N=C1CCCN1Cc1[nH]c(=O)[nH]c(=O)c1Cl [Tipiracil hydrochloride] | 0.914 | 0.816 | 0.877
41 | CCc1c2c(nc3ccc(OC(=O)N4CCC(N5CCCCC5)CC4)cc13)-c1cc3c(c(=O)n1C2)COC(=O)[C@]3(O)CC [Irinotecan] | 0.894 | 0.98 | 0.694 (active)
